T cruzi growth-1: inhibitors of T. cruzi proliferation; T. cruzi beta-gal in NIH3T3, GalScreen luminescence, 90 h; inhibition, % at 8.34 µM; actives 5.9% (n = 77,000); AID 624255;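 active means mean inhibition above about 93%, with at least 55% of replicates each passing it, limit read from the data, passing the limit was not always enough; inconclusive means only one of those two conditions holds; inactive means neither condition holds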
C diff growth: blocks growth of Clostridium difficile; Clostridium difficile clinical isolate growth, OD600, 24 h; hits give low values; growth activity, negative = inhibition, % at 16 µg/mL (by protocol); actives 0.25% (n = 86,000);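 active means mean growth activity at or below -80% and every replicate also at or below -80%; inconclusive means mean at or below -80% but some replicate above -80%; inactive means mean growth activity above -80%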;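 further: 0% = DMSO wells and -100% = levofloxacin 16 µg/mL wells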
Pf Dd2 inh: blocks growth of Plasmodium falciparum Dd2 parasites | AID 1159554 | P. falciparum Dd2 growth, SYBR Green, 72 h; hits give low values | activity change, % at 10 µM | actives 2.3% (n = 94,000); in the data active means activity change below about -80%; inconclusive means no clear call, values can overlap the other calls
T cruzi growth-2: blocks T. cruzi growth in NIH3T3 host cells. shares compounds with T cruzi growth-1. T. cruzi beta-gal in NIH3T3, GalScreen luminescence, 90 h. inhibition, % at 8.35 µM. actives 72% (n = 5,600). AID 651739;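 active means mean replicate inhibition above about 95% and at least 55% of replicates individually reaching it, limit read from the data; inconclusive means only one of the two criteria is met; inactive means neither criterion is met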
T cruzi growth-3: Trypanosoma cruzi proliferation inhibition; actives 21% (n = 5,600); shares compounds with T cruzi growth-1; AID 651740; T. cruzi beta-gal in NIH3T3, GalScreen luminescence, 90 h; inhibition, % at 2.09 µM;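 active means mean inhibition above about 95%, with at least 55% of replicates also reaching it, limit read from the data; inconclusive means meets just one of the two conditions; inactive means meets neither condition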;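 further: plate controls were neutral control median for no effect and positive control median for full effect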
NIH3T3 tox: NIH/3T3 (mouse) viability loss; shares compounds with T cruzi growth-1; NIH/3T3 viability, CellTiter-Glo ATP luminescence, 90 h; cytotoxicity (signal decrease), % at 8.35 µM; actives 14% (n = 5,600); AID 651742;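 active means mean signal decrease across replicates above about 35% based on untreated-well scatter, with enough replicates individually passing, limit read from the data; inconclusive means no rule stated though some were filed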;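 further: 0% = median of neutral control wells and 100% = median of positive control wells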
3T3 cytotox 2: kills mouse NIH/3T3 fibroblasts; shares compounds with T cruzi growth-1; NIH/3T3 viability, CellTiter-Glo ATP luminescence, 90 h; inhibition, % at 24.9 µM; actives 56% (n = 5,600); AID 651744;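 active means mean loss of cell viability signal at or above a set limit, and enough replicates individually reaching it; inconclusive means meets only the mean limit or only the replicate share; inactive means meets neither condition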;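 further: 0% = median of neutral control wells and 100% = median of positive control wells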
Active calls of the source: *; ? = inconclusive; . = no result given. This is a sample that favours compounds with a hit; in the whole collection about 6.8% have one here.

SMILES	T cruzi growth-1	C diff growth	Pf Dd2 inh	T cruzi growth-2	T cruzi growth-3	NIH3T3 tox	3T3 cytotox 2
Cc1noc(C)c1S(=O)(=O)N(C)C[C@@H]1Oc2ccc(NC(=O)Nc3ccccc3)cc2CC(=O)N([C@@H](C)CO)C[C@@H]1C	26.3	.	8.8	.	.	.	.
C[C@H]1CN([C@@H](C)CO)S(=O)(=O)c2ccc(C#CC3CC3)cc2O[C@H]1CN(C)C(=O)c1ccncc1	109.5*	-10.3	-48.8	96.4*	81.3	12.6	30.1*
CC(C)NC(=O)Nc1ccc2c(c1)C(=O)N([C@@H](C)CO)C[C@@H](C)[C@H](CN(C)S(C)(=O)=O)O2	4.9	-1.5	6.1	.	.	.	.
C[C@@H]1CCCCO[C@@H](CN(C)Cc2ccc(C(=O)Nc3ccccc3N)cc2)[C@@H](C)CN([C@H](C)CO)C(=O)c2cc(NS(=O)(=O)c3ccc(F)cc3)ccc2O1	.	1.0	-76.7	.	.	.	.
C[C@@H]1CN([C@@H](C)CO)S(=O)(=O)c2ccc(C3=CCCCC3)cc2O[C@H]1CN(C)S(C)(=O)=O	4.0	-12.0	2.2	.	.	.	.
O=C(NCC1CC1)[C@H]1[C@H](CO)[C@H]2Cn3c(ccc(-c4cccnc4)c3=O)[C@H]2N1C(=O)NC1CCCC1	84.3	-4.4	-5.6	.	.	.	.
COc1ccccc1-c1ccc([C@H]2[C@H](C#N)N(C(=O)C3CCC3)[C@H]2CO)cc1	14.9	6.5	-28.1	.	.	.	.
Cc1noc(C)c1NC(=O)Nc1cccc2c1O[C@H](CN(C)C(=O)Nc1ccc(C(F)(F)F)cc1)[C@H](C)CN([C@H](C)CO)C2=O	-10.8	-19.8	-49.0	.	.	.	.
COc1ccc(S(=O)(=O)N[C@H]2C=C[C@@H](CC(=O)N3CCC(Cc4ccccc4)CC3)O[C@H]2CO)cc1	109.7*	1.0	-36.9	59.4	31.2	10.1	70.0*
C[C@H](CO)N1C[C@H](C)[C@@H](CN(C)Cc2ccccc2)OCCCC[C@H](C)Oc2ccc(NS(C)(=O)=O)cc2C1=O	99.0*	6.8	-11.7	11.5	10.9	-7.6	-1.1
C[C@@H]1CCCCO[C@@H](CN(C)Cc2ccc(C(F)(F)F)cc2)[C@H](C)CN([C@H](C)CO)C(=O)c2cc(NC(=O)c3ccncc3)ccc2O1	109.4*	-1.0	-72.4	103.3*	56.1	12.5	103.1*
COc1ccccc1-c1cnc2c(c1)C(=O)N([C@@H](C)CO)C[C@H](C)[C@H](CN(C)Cc1cccc(F)c1)O2	70.6	-0.9	-4.7	.	.	.	.
CCNC(=O)C[C@H]1CC[C@@H]2[C@H](COC[C@@H](O)CN2C(=O)Nc2ccc(C(F)(F)F)cc2)O1	-31.1	61.6	7.7	.	.	.	.
CC=Cc1ccc2n(c1=O)C[C@@H]1[C@@H](CO)[C@H](C(=O)NCC)N(C(=O)c3cccnc3)[C@H]21 (mixture of isomers)	-22.7	0.9	3.2	.	.	.	.
CCC(=O)N1C[C@H](C)[C@@H](OC)CN(C)C(=O)c2ccc(NC(=O)COC)cc2OC[C@H]1C	-2.6	.	2.4	.	.	.	.
C[C@@H]1CCCCO[C@@H](CN(C)C(=O)Nc2ccc(F)cc2)[C@@H](C)CN([C@H](C)CO)C(=O)c2cc(N(C)C)ccc2O1	52.9	-0.1	26.0	.	.	.	.
O=S(=O)(Cc1ccccc1)N1CCCCN2[C@H](CO)[C@H](c3ccc(C#Cc4ccccc4)cc3)[C@@H]2C1	106.2*	-4.6	-75.6	103.5*	107.9*	18.2	65.9*
CC(C)CC#Cc1ccc2c(c1)O[C@@H](CN(C)C(=O)Nc1ccccc1F)[C@H](C)CN([C@H](C)CO)S2(=O)=O	115.4*	-10.1	-65.6	109.4*	41.9	28.9	78.1*
Cc1ccc(S(=O)(=O)N(C)C[C@@H]2Oc3cc(-c4cccc(F)c4)ccc3S(=O)(=O)N([C@H](C)CO)C[C@H]2C)cc1	103.7*	8.0	-58.1	92.4	77.6	68.8*	46.5*
C[C@H]1CN([C@@H](C)CO)C(=O)c2cccc(NC(=O)Nc3ccccc3)c2O[C@@H]1CN(C)Cc1ccncc1	24.9	1.8	-14.6	.	.	.	.
C[C@H](CO)N1C[C@H](C)[C@H](CN(C)C(=O)Nc2cccc(C(F)(F)F)c2)OCc2ccccc2-c2ccccc2C1=O	74.4	1.9	-31.6	.	.	.	.
C[C@@H]1CN([C@@H](C)CO)S(=O)(=O)c2ccc(-c3cccc(C#N)c3)cc2O[C@@H]1CN(C)C(=O)Nc1ccccc1F	109.9*	3.4	-33.0	97.3*	87.7	48.4*	68.3*
CCC(=O)N(C)C[C@H]1Oc2cc(-c3ccccc3)ccc2S(=O)(=O)N([C@@H](C)CO)C[C@@H]1C	85.9	-7.9	-25.3	.	.	.	.

Screening results: PubChem, Broad Institute
